Tau fibril FP: qHTS for Inhibitors of Tau Fibril Formation, Fluorescence Polarization; Microtubule-associated protein tau (Homo sapiens), P10636; K18 P301L tau heparin fibrillization, Alexa594 FP, 6 h; Potency, µM (highest dose often 57.7 µM), inactives show at the top dose activity, negative = inhibition, hits mostly inhibitors; 280,000 compounds, 0.39% hits; AID 1468, 2008; further: potency means the concentration at half of the fitted maximal effect; nearly all actives have a fitted effect of over 55% in size
Target sequence (P10636 561-689 P618L limits assumed): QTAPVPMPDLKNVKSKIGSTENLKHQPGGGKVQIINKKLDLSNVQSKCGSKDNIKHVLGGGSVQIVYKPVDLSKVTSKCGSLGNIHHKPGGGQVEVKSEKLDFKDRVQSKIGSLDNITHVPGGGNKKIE
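FP of Alexa 594-tau after heparin (20 uM) induction. Substrate: human K18 P301L, 15 uM unlabeled, 0.24 uM labeled. Buffer 100 mM sodium acetate pH 7. 6 hr, 37 C.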
Coupling enz: qHTS Assay for Inhibitors of Fructose-1,6-bisphosphate Aldolase from Giardia Lamblia: Coupling assay counterscreen. coupling enzyme system counterscreen, AmpLite Red fluorescence. activity change, negative = inhibition, % at 58.2 µM, hits read low. 290,000 compounds, 0.67% hits; in the data active means activity change below about -30%
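Coupling enzymes only (glyceraldehyde-3-phosphate) + compound, at 57.5 uM final, 10 min RT; add substrate/coupling/AmpLite Red mix, 20 min RT; fluorescence ex 525/em 598 nm. Actives flag coupling-system interference.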
Tau fluor counter: Counterscreen qHTS for Inhibitors of Tau Fibril Formation, Fluorescence Polarization; Potency, µM (titrated, usually from 57.7 µM), for the others: at the highest dose activity change, negative = decrease; tau K18 P301L Alexa594 fluorescence, heparin fibrillization; 280,000 compounds, 0.93% hits; AID 1463, 2008; further: potency means the concentration at half of the fitted maximal effect; nearly all actives have a fitted effect of over 55% in size
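Human K18 P301L tau (15 uM unlabeled plus 0.24 uM Alexa 594-labeled, final) in 100 mM sodium acetate pH 7 was mixed with compound and 20 uM heparin and incubated 6 hr at 37 C.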
Tau ThT inhib: qHTS for Inhibitors of Tau Fibril Formation, Thioflavin T Binding; Microtubule-associated protein tau (Homo sapiens), P10636; AID 1460, 2008; recombinant tau K18 P301L, heparin-induced fibrillization, ThT fluorescence; 270,000 compounds, 2.1% hits; Potency, µM (titrated, usually from 57.4 µM), for the others: at the top dose activity, negative = inhibition, most hits filed as inhibitors; further: potency means the concentration at half of the fitted maximal effect; nearly all actives have a fitted effect of over 55% in size
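Using a mix of unlabeled (15 uM) and Alexa 594-labeled (0.24 uM) tau K18 P301L, heparin-triggered fibrillization over 6 hr at 37 C was scored by ThT fluorescence.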
Numbers without * were called inactive; u = inconclusive; x = not tested or not shown; ! = not active in a repeat; [ ] = dose if it differs, or a comment. Rows were chosen to be rich in hits. Some 2.7% of all compounds tested hit in one or more screens of this group. Unless noted, the call rests on the fitted dose curve; in most records, active means well fitted curve in the direction sought with a large enough effect; inconclusive means small, poorly fitted or top-dose-only effect, or another doubt; inactive means no such curve, though single readings can be large; an effect the other way counts as inactive or inconclusive. On the % scale 0 is the no-effect control and ±100 the full control effect.

SMILES | Tau fibril FP | Coupling enz | Tau fluor counter | Tau ThT inhib
COc1ccc(OC)c(CCNC(=O)Cn2sc3nc(C)cc(C)c3c2=O)c1 | u | 3.4 | -29.4% | 11.2µM*
Clc1ccc(N2CCN(Cc3ccco3)CC2)cc1 | x | 1.5 | x | x
COc1ccc(N2CCC(CNC(=S)Nc3cccc(C)c3)C2)cc1 (stereo not drawn) | 9.8% | -4.2 | 14.1µM*[quencher] | u
COc1ccc(NC(=O)c2ccco2)cc1NC(=O)c1ccco1 | 0.6% | -2.9 | -2.7% | -11.2%
CCSc1ncc(/C=N/Nc2ccccc2)n1C | u | -1.3 | u | 4.47µM*
Cc1ccccc1NC1=C/C(=N\S(=O)(=O)c2ccc(C(=O)O)cc2)c2ccccc2C1=O | x | -43.9* | x | x
Cc1cccc(N=Cc2cc3c(cc2[N+](=O)[O-])OCO3)c1 | u | x | u | 10µM*
CC(C)(C)C(=O)Nc1sc2c(c1C#N)CCN(Cc1ccccc1)C2 | x | -3.7 | x | x
O=C1c2[nH]nc(-c3ccccc3O)c2C(c2cccc(Br)c2)N1Cc1ccncc1 (stereo not drawn) | -3.7% | x | -3.3% | 14.8%
Cc1[nH]c2ccccc2c1/C=N/NC(=S)NC(C)C | 13.4% | -1.6 | 15.8µM*[quencher] | u
COC(=O)c1cc2c(-c3ccccc3)cc3ccccn3c-2c1C(=O)OC | 10.2% | 0.6 | u | 15.8µM*
CCOC(=O)N1CC=C2C(C#N)=C(N)C(C#N)(C#N)[C@H](c3ccc(OC(C)C)c(OCC)c3)[C@H]2C1 | u | -5.2 | -17.9% | u
CCOc1ccc(CCn2c3c(c(=O)[nH]c2=O)C(NC(=O)c2ccccc2)(C(F)(F)F)C(=O)N3)cc1OCC (stereo not drawn) | -1.1% | x | -9.6% | -6.5%
Cc1ccc(NC(=O)CCCn2c(=O)c3cccn3c3ccccc32)c(C)c1 | -8.4% | x | -13.0% | -11.8%
COc1ccc2c(c1)CC/C(=C\Nc1ccc3c(c1)OCO3)C2=O | u | -49.0* | 14.1µM*[quencher] | 1.26µM*
COc1ccc(-n2c(=O)cc(N3CCc4ccccc43)[nH]c2=O)cc1 | -11.9% | 7.4 | -6.6% | -6.3%
Cc1ccc(/C=C2/SC(=S)N(CCCC(=O)Nc3ccc(O)cc3)C2=O)cc1 | 4.4% | 1.9 | u | u
Cc1c(O)c(CN2CCCC2)cc2c3c(c(=O)oc12)CCC3 | u | 0.8 | -21.9% | 12.6µM*
COc1ccc(/C=N/c2c(-c3ccc(OC)cc3)nc3n2CCS3)cc1 | -4.1% | 1.3 | u | 14.1µM*
COC(=O)c1c(C(=O)OC)c2cccc3cc(-c4ccccc4)c4ccc1c4n32 | -13.6% | -8.6 | u | 3.55µM*
CC(C)C[C@H](N)C(=O)N[C@H](C(=O)N[C@@H](CCCN=C(N)N)C(=O)N[C@H](CS)C(=O)NCC(=O)N[C@@H](CCCCN)C(=O)N[C@@H](Cc1cnc[nH]1)C(=O)N[C@@H](CO)C(=O)N[C@@H](CCCN=C(N)N)C(=O)O)C(C)C | x | 1.0 | x | x
O=C(NC(=S)N1CCN(C/C=C/c2ccccc2)CC1)c1ccc(Cl)nc1 | -4.9% | -0.3 | -6.7% | -9.5%
CC1(OC(=O)C2CCCC2)C(=O)C=C2C=C(c3ccsc3)N(CCc3c[nH]c4ccccc34)C=C2C1=O (stereo not drawn) | u | -10.0 | -0.5%[11.6 µM] | 4.47µM*!
CC(=O)OCC1=C(C(=O)O)N2C(=O)C(NC(=O)Cc3cccs3)C2SC1 (stereo not drawn) | u | -2.1 | -30.3% | 20µM*
CCOc1ccc(/C=C2/SC(=S)N(C(C(=O)O)c3ccccc3)C2=O)cc1OCC (stereo not drawn) | u | -0.2 | -34.6% | 15.8µM*
SMILES | Tau fibril FP | Coupling enz | Tau fluor counter | Tau ThT inhib
Cc1cc(C)n(CC(O)Cn2c3ccc(Br)cc3c3cc(Br)ccc32)c(=O)n1 (stereo not drawn) | -13.3% | -2.0 | -28.3% | -24.4%
COc1cc(CN(C(=O)c2oc3ccccc3c2C)C2CCS(=O)(=O)C2)cc(OC)c1OC (stereo not drawn) | 2.1% | x | -0.7% | 4.4%
Cc1ccn2c(=O)cc(COc3ccc(NC(=O)COc4ccc(Cl)cc4)cc3)nc2c1 | 0.4% | x | -6.5% | u
Cc1ccc2[nH]cc(C(c3ccccc3)c3ccc(Cl)s3)c2c1 (stereo not drawn) | u | x | 7.94µM*[quencher] | u
CCN1/C(=C/c2ccc3cc(C)ccc3[n+]2CC)Sc2cc(C)c(C)cc21 | u | 1.5 | u | 7.08µM*
Cc1ccc(OCCn2cc(C=O)c3ccccc32)cc1 | x | -2.0 | x | x
CCc1ccc2c(c1)c1nc(C)sc1n2CC | u | -21.1 | -26.4% | 25.1µM*
Cc1c2oc3c(C)ccc(C(=O)NC4C(=O)NC(C(C)C)C(=O)N5CCCC5C(=O)N(C)CC(=O)N(C)C(C(C)C)C(=O)OC4C)c3nc-2c(C(=O)NC2C(=O)NC(C(C)C)C(=O)N3CCCC3C(=O)N(C)CC(=O)N(C)C(C(C)C)C(=O)OC2C)c(N)c1=O (stereo not drawn) | -6.7% | x | -6.1% | u

Bioassay records from PubChem BioAssay.
